High-throughput results: PubChem, National Center for Advancing Translational Sciences (NCATS)
BRCA1 expr up: BRCA1 expression activation | MCF7-BRCA1-FFLuc reporter, luminescence, 48 h; response scale: scaled: vehicle 0%, 10 µM genistein 100% | Potency, µM (series often up to 46.1 µM), actives largely listed as activators | 1.1% of 380,000 active | AID 624202; further: nearly all actives have a fitted effect of over 80% in size
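First, MCF7-BRCA1-FFLuc cells (2000/well) attach for 2 h; next, compounds are pin-added and incubated 48 h at 37 °C; finally, luciferase reagent is added and luminescence read after 15 min.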
Tb PFK block: inhibitors of T. brucei phosphofructokinase; Potency, µM (highest dose often 57.5 µM), usual class: inhibitors; T. brucei PFK, ADP-Glo luminescence; O15648; 0.17% of 330,000 active; further: nearly all actives have a fitted effect of over 60% in size
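Activity is normalized to no-enzyme wells (full inhibition) and 1.25 nM enzyme wells (no inhibition). Reaction: 0.5 mM F6P, 0.1 mM ATP, 45 min RT, ADP-Glo luminescence; concentration-response curves fitted and classed by quality.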
VDR inhibitor: blocks the human vitamin D receptor | P11473 | VDR-SRC2-3 peptide fluorescence polarization, 2 h | Potency, µM, usual class: inhibitors | 0.93% of 400,000 active | AID 504847
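Fluorescence polarization assay measuring small-molecule disruption of VDR binding to the coregulator peptide SRC2-3. Compounds were pin-transferred (23 nl) into the reagent mix and incubated 2 h at room temperature before reading.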
PLK1 PBD block: inhibitors of human PLK1 polo-box domain binding | P53350 | Plk1 PBD binding of FITC phosphopeptide, fluorescence polarization | Potency, µM, hits mostly inhibitors | 2.8% of 360,000 active; further: series mostly up to about 57 µM; nearly all actives have a fitted effect of over 65% in size
Target sequence (P53350 whole entry, looked up, the tested form may be a part): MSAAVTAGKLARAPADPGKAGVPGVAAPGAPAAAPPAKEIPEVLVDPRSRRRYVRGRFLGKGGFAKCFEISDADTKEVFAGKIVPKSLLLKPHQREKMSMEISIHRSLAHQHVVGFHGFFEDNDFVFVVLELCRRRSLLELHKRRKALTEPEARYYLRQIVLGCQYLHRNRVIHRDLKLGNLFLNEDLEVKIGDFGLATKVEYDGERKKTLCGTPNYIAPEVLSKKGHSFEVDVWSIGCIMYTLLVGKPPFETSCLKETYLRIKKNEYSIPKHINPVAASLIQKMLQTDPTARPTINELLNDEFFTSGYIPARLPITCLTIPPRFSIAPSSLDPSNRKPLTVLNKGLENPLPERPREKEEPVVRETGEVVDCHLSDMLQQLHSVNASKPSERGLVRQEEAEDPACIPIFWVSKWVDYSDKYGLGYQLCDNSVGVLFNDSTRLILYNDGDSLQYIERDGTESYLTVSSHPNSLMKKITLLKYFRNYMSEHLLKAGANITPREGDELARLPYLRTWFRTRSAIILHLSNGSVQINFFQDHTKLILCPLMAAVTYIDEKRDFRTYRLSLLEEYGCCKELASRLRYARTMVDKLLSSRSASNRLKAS
A number is an active result; - = inactive; ? = inconclusive; . = no result shown. Shown are actives, neighbours in structure and some others; about 3.9% of the full set was active somewhere. The call rests on the fitted dose curve; in most records, active means well fitted curve in the direction sought with a large enough effect; inconclusive means small, poorly fitted or top-dose-only effect, or another doubt; inactive means no such curve, though single readings can be large; an effect the other way counts as inactive or inconclusive.

SMILES	BRCA1 expr up	Tb PFK block	VDR inhibitor	PLK1 PBD block
CCOc1ccc(NC(=O)CN(C)C(=O)c2cc(S(=O)(=O)N3CCCCC3)ccc2C)cc1OCC	-	-	-	-
COCCn1c(SCCCc2ccccc2)nc2c1c(=O)[nH]c(=O)n2C	-	-	-	?
Cc1c(C(=O)NCc2ccc3c(c2)OCCO3)sc(=O)n1Cc1ccc2c(c1)OCO2	-	.	.	-
CN(C)c1ccc(CN(Cc2ccco2)C(=O)c2ccco2)cc1	-	-	-	24µM
Cn1c2ccccc2c(=O)c2cc(C#Cc3ccccn3)ccc21	?	-	?	-
CC1=C(c2cccc(Cl)c2)S(=O)(=O)NC1=NCc1ccccc1C	.	.	-	.
CCc1ccc(S(=O)(=O)/N=C2\C=C(Nc3cccc(C(=O)O)c3)C(=O)c3ccccc32)cc1	-	-	-	38µM
Cc1ccc(NC(=O)CSc2nccn2Cc2ccccc2)cc1C	8.9µM	-	-	-
C=CCOc1cccn2c(N(C)C(=O)c3ccncc3)c(CC)nc12	-	.	.	-
O=C(CSc1nnnn1C1CCCCC1)Nc1cccc(NC(=O)c2ccco2)c1	-	-	-	2.99µM
Cc1ccc(-c2nc3cc(Cl)ccc3o2)cc1NC(=O)COc1ccccc1C	-	.	.	.
NC(=O)c1c(NC(=S)Nc2ccc(F)cc2)sc2c1CCCC2	-	-	-	?
CC1CC(C)(C)NC(=S)N1CCCC(=O)Nc1ccc2c(c1)OCCO2 (centres undefined)	12.6µM	-	-	-
CC1CCN(c2nc(-c3ccco3)c3c(c2C#N)CC(C)(C)OC3)CC1	-	-	50.1µM	?
O=c1[nH]c(=S)c2ncn(-c3ccccc3)c2[nH]1	-	-	?	27µM
CC(C)SCC(=O)Nc1ncc2c(n1)-c1ccccc1CC2	-	-	-	19µM
COc1ccc(CC(=O)Nc2ccc(C(N)=O)cc2)cc1	-	-	-	-
O=C(CCCc1ccccc1)NC12CC3CC(CC(C3)C1)C2	2.82µM	-	-	-
CCC(=O)c1ccc(OCc2ccc(C#N)cc2)cc1	3.55µM	-	-	-
CCOc1cc(/C=C2/C(=O)ON=C2C)ccc1OCc1ccccc1F	-	-	-	0.844µM
Cc1nc2ccc(NC(=O)c3cccs3)cc2s1	6.3µM	-	-	-
CC(C)C(=O)Nc1nc2ccc(S(C)(=O)=O)cc2s1	11.2µM	-	-	-
O=C(Nc1cccc(-c2ccc(N3CCOCC3)nn2)c1)c1ccccc1	?	-	-	-
C/C(=N\Nc1nc2ccccc2c(=O)n1O)c1ccco1	?	-	-	21µM
CCSc1nnc2ccc(-c3ccc(OC)c(OC)c3)nn12	-	-	?	21µM
SMILES	BRCA1 expr up	Tb PFK block	VDR inhibitor	PLK1 PBD block
O=C(COc1ccc(Cl)cc1Cl)Nc1cccc(-c2ccc(N3CCOCC3)nn2)c1	1.41µM	-	-	-
Cc1cc(C)c(S(=O)(=O)/N=C2\C=C(Nc3ccc(C(=O)O)cc3)C(=O)c3ccccc32)c(C)c1	-	-	?	?
CCN(CC)C(=O)c1sc2c(c1C)c(=O)n(-c1ccc(OC)cc1OC)c(=O)n2CC(=O)c1ccc(Cl)cc1	.	.	-	.
CCN1CCN(c2ccc(S(=O)(=O)N3CCCCC3)cc2NC(=O)c2ccc([N+](=O)[O-])s2)CC1	-	-	-	-
Cc1nc(NC(C)c2ccccc2)sc1C(=O)Nc1ccccc1 (centres undefined)	-	-	-	23.8µM
CC(=O)c1ccc(NS(=O)(=O)c2cc3c(cc2C)N(C(C)=O)CCO3)cc1	-	-	-	-
COCCCn1c(SCC(=O)Nc2sc3c(c2C#N)CCCC3)nnc1-c1ccncc1	-	-	-	26.7µM
CC1=C(C(=O)NCc2ccccc2Cl)C2(CCCCCC2)OC1=O	.	.	-	.
CC(Sc1nnc(C(F)(F)F)n1C)C(=O)Nc1ccc(S(N)(=O)=O)cc1 (centres undefined)	-	-	-	30µM
CCOc1ccccc1OC(=O)c1cc2ccccc2oc1=O	-	-	?	21.2µM
COc1cc(/C=C(\C#N)C(=O)Nc2cccc3ncccc23)ccc1O	.	-	.	.
COCCNC(=O)Cn1c(=O)c2cccn2c2ccc(F)cc21	.	.	-	.
O=C(CCCCn1c(=O)c2ccccc2n(Cc2ccc(Cl)cc2)c1=O)NCc1ccccc1Cl	-	.	-	.
CC(C)(C)c1ccc(OCCn2cc(C(=O)c3ccco3)c3ccccc32)cc1	.	.	-	.
O=C(Nc1ccc2[nH]c(=S)sc2c1)Nc1ccccc1F	-	-	?	21µM
Cc1nc(Nc2ccc(S(N)(=O)=O)cc2)sc1C(=O)Nc1ccccc1	-	-	-	-
CCCCc1nn2c(=O)cc(COC(=O)COc3ccc(C)cc3)nc2s1	-	.	-	.
O=C1C(=Cc2ccncc2)CCCc2ccccc21	-	.	.	-
CN(Cc1ccco1)c1ccnc(-c2cccc(C#N)c2)n1	.	.	35.5µM	.
Cc1ccc(C)c(N2CCN(C(=O)CCS(=O)(=O)c3ccc4c(c3)CC(=O)N4C)CC2)c1	-	.	-	.
CN(Cc1ccco1)c1ncncc1-c1ccccc1Cl	.	.	28.2µM	.
CCOc1ccc(C2CC(c3c(O)n(C4CCCCC4)c(=O)[nH]c3=O)=Nc3ccccc3S2)cc1 (centres undefined)	.	.	-	.
COc1ccc(C2=NN(C(=O)CCC(=O)O)C(c3cccs3)C2)cc1 (centres undefined)	-	-	-	-
CC(C)[C@H](NS(=O)(=O)c1ccc2c(c1)OCCO2)C(=O)OCC(=O)Nc1cc(Cl)ccc1Cl	-	-	79.4µM	29.9µM
CN(c1ccc(C(=O)NCc2ccc3c(c2)OCO3)cc1)S(=O)(=O)c1ccccc1	-	-	-	-
SMILES	BRCA1 expr up	Tb PFK block	VDR inhibitor	PLK1 PBD block
Cc1noc(C)c1-c1nccc(N(C)Cc2ccco2)n1	.	.	44.7µM	.
CC(=O)c1sc2nc(C)c3c(c2c1N)CCCC3	-	-	-	-
Cc1ccc(-n2nnnc2C(Cl)c2nnnn2-c2ccc(C)cc2)cc1	-	-	25µM	?
C=C(c1ccc(OCCO)cc1)c1ccc(OCCO)cc1	-	-	-	27µM
S=C(NCc1cccc(Cl)c1)NCc1ccco1	-	-	?	?
COc1ccc(CNC(=O)Nc2cccc(C)c2)cc1	3.2µM	-	-	-
CN(C(=O)COC(=O)c1ccc(=O)n(Cc2ccccc2)n1)c1ccccc1	-	-	?	17µM
COc1ccc(C2CC(=O)c3ccccc3O2)cc1 (centres undefined)	?	-	-	?
Cc1ccc(NC(=O)Cn2nnc(C(=O)NCCc3ccccc3)c2N)c(C)c1	-	-	?	6µM
Cc1ccc(C)c(CN2CCCN(CC(=O)Nc3ccc(C)c(C)c3)S2(=O)=O)c1	.	.	-	.
C/C(=N\NC(=S)Nc1c(C)cccc1C)c1ccc(OC(F)F)cc1	-	-	?	-
CCOC(=O)C1CCN(C(=O)C2CCN(C3=NS(=O)(=O)C(c4ccc(C)c(C)c4)=C3C)CC2)CC1	.	.	-	.
O=C(O)CN1C(=O)/C(=C\c2cc(Br)ccc2OCc2ccccc2Cl)SC1=S	-	-	?	17µM
CN(Cc1ccco1)c1ccnc(-c2ccccc2C(F)(F)F)n1	.	.	44.7µM	.
Cc1n[nH]c(C)c1NC(=O)CN1CCN(S(=O)(=O)c2ccc(C(F)(F)F)cc2)CC1	-	.	-	-
